Compounds with a hit are over-represented: about 28% of the library has one in this group of screens.
PLK1 kinase inh: human PLK1 kinase inhibitors, primary screen, biochemical, TR-FRET | recombinant PLK1 kinase, TR-FRET peptide phosphorylation | AID 619, 2007 | inhibition, % at 10 µM | 97,000 tested, 0.53% active | Serine/threonine-protein kinase PLK1 (Homo sapiens), P53350;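 active means inhibition of 50% or more in the single-concentration screen; inactive means inhibition below 50%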;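 further: 0% = DMSO max control and 100% = H-89 dihydrochloride min control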
CYP2C19 inhib: blockers of cytochrome P450 2C19 activity – biochemical, luminescence, ADME assay, primary screen. CYP2C19 Supersomes, luciferin-H EGE luminescence, 30 min. AID 778, 2007. 96,000 tested, 21% active. inhibition, % at 5 µM;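 active means CYP2C19 inhibition above a set limit at 5 µM in the primary screen, cut at about 50% in these data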;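 further: plate controls were negative control wells for no effect and 2.5 mM tranylcypromine positive control for full effect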
CYP2C9 inh: blockers of cytochrome P450 2C9 activity – biochemical, luminescence, ADME assay, primary screen; AID 777, 2007; inhibition, % at 5 µM; P11712; CYP2C9 Supersomes, luciferin-H conversion; 96,000 tested, 20% active;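 active means blocking of liver enzyme CYP2C9 beyond about 50% at 5 µM, limit read from the data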
Target sequence (P11712 whole entry, looked up): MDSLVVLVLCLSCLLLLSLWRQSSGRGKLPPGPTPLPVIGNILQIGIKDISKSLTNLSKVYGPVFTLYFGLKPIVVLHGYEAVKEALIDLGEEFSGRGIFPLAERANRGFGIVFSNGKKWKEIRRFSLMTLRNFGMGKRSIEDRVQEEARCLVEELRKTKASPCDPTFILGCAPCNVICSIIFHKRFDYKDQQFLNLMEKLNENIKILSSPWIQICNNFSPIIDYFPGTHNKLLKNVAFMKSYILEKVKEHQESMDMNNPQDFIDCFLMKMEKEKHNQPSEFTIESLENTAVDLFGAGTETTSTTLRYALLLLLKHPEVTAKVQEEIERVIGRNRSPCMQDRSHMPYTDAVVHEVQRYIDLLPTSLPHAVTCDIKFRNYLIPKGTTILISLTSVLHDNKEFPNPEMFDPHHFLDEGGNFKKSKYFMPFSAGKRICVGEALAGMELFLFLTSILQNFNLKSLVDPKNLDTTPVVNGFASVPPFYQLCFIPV
PLK1 PBD inh: Plk1 polo box domain binding inhibitors, primary screen, biochemical, fluorescence polarization. Serine/threonine-protein kinase PLK1 (Homo sapiens), P53350. inhibition, %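 (tested at about 20 µM)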. Plk1 PBD phosphopeptide binding. 97,000 tested, 0.13% active. AID 693, 2007; in the data active means inhibition above about 34%, passing the limit was not always enough
CYP2C9 act: human CYP2C9 activators, primary screen, biochemical, luminescence; recombinant CYP2C9, luciferin-H conversion; active compounds read high; factor 1 = untreated enzyme, 0 = blocked; activation factor at 5 µM; 96,000 tested, 1.4% active; AID 1024, 2008;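 active means activation factor of 2 or more for CYP2C9 at a 5 µM dose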;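 further: 0 = sulfaphenazole-blocked wells and 1 = vehicle-only wells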
CYP2C19 activ: human CYP2C19 activators, primary screen, biochemical, luminescence; recombinant CYP2C19, luciferin-H EGE luminescence; active compounds read high; 0 = fully inhibited enzyme, 1 = untreated enzyme; Cytochrome P450 2C19 (Homo sapiens), P33261; 96,000 tested, under 10 active; AID 1025, 2008; activation factor at 5 µM;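 active means activation factor of at least 2 at 5 µM in the primary screen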;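 further: 0 = wells with 2.5 mM tranylcypromine and 1 = vehicle-only wells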
Active calls of the source: *; . = no result shown.

SMILES	PLK1 kinase inh	CYP2C19 inhib	CYP2C9 inh	PLK1 PBD inh	CYP2C9 act	CYP2C19 activ
O=C(CN1CCCC(O)C1)N1c2ccccc2Sc2ccc(C(F)(F)F)cc21 (centres undefined)	-24	12	4	12	1	0.9
COc1ccc(NC(=S)Nc2ccccc2F)c(OC)c1	10	47	-14	-19	1.1	0.5
Cc1ccc(-c2noc(CCC(=O)NCCc3ccccc3Cl)n2)cc1	-7	33	39	11	0.6	0.7
CCCCOc1ccccc1C1NC(=O)NC(C)=C1C(=O)OCCOC (centres undefined)	-2	.	.	-24	.	.
COc1ccc(C(c2nnnn2Cc2ccccc2)N2CCN(c3nc4ccccc4s3)CC2)cc1 (centres undefined)	.	54*	63*	.	0.4	0.5
Cc1cc(OCCCn2ccnc2)cc(C)c1Cl	.	100*	97*	.	0	0
O=C(Nc1cccc(-c2nc3ccccc3[nH]2)c1)c1cccc(NC(=O)c2ccco2)c1	-18	54*	70*	-5	0.3	0.5
C=CCOc1ccc(CNC(C)(C)C)cc1OC	-7	25	11	-4	0.9	0.7
C=C(C)COc1ccc(-c2[nH]ncc2Oc2ccccc2OC)c(O)c1	-15	61*	85*	-16	0.2	0.4
Cc1nnc2n(-c3ccccc3)c(=O)c3c4c(sc3n12)COC(C)(C)C4	.	-7	-12	.	1.1	1.1
Cc1nc(SCC(=O)NCc2ccc3c(c2)OCO3)c(C#N)c2c1CCCC2	-4	84*	87*	-9	0.1	0.2
O=C1NC(c2ccccc2)=C(c2nc3ccccc3s2)C(c2ccc(F)cc2)N1 (centres undefined)	-10	55*	50*	2	0.5	0.5
COc1ccc(N2CC(C(=O)NCc3ccccc3)CC2=O)cc1 (centres undefined)	.	4	-8	.	1.1	1
Fc1ccc(CNC(=S)Nc2ccc(Cl)cc2)cc1	-4	84*	13	-5	0.9	0.2
CC(C)CNS(=O)(=O)c1ccc(S(=O)(=O)N2CCN(CCC#N)CC2)cc1	.	7	26	.	0.7	0.9
COc1ccc(OC)c(S(=O)(=O)Nc2ccccc2SC)c1	-14	.	.	-6	.	.
O=C(N/N=C/c1cn(-c2ccccc2)nc1-c1ccc(F)cc1)c1ccc2c(c1)OCO2	-2	34	64*	-15	0.4	0.7
Oc1ccccc1-c1cc(-c2ccc3c(c2)OCCO3)n[nH]1	.	21	27	.	0.7	0.8
Cc1ccc(C)c(S(=O)(=O)c2c(N)n(/N=C/c3ccco3)c3nc4ccccc4nc23)c1	-3	63*	86*	-5	0.1	0.4
CC1(C)N([O-])C2=C(c3ccccc3C2=O)[N+](=O)C1(C)C	0	44	16	-13	0.8	0.6
O=C(NC1CC1)C1CCN(c2ccc(S(=O)(=O)N3CCOCC3)cc2)CC1	-6	-2	74*	0	0.3	1
N#C/C(=C\c1cccc(Cl)c1)c1n[nH]c(Cn2cncn2)n1	31	25	52*	-6	0.5	0.8
COc1ccc(C(=O)O)cc1S(=O)(=O)Nc1cccc(C)c1	-3	-13	-10	6	1.1	1.1
O=c1[nH]c2cc3c(cc2cc1CN(CCO)S(=O)(=O)c1ccccc1Cl)OCCO3	-3	30	77*	12	0.2	0.7
CCOc1ccc(NC(=O)c2cnc3scc(C)n3c2=O)cc1	.	-13	-180	.	2.8*	1.1
SMILES	PLK1 kinase inh	CYP2C19 inhib	CYP2C9 inh	PLK1 PBD inh	CYP2C9 act	CYP2C19 activ
O=C1CCCCC1C(Nc1ccc(Cl)cc1)c1ccccc1 (centres undefined)	-8	82*	89*	15	0.1	0.2
O=c1[nH]c2ccccc2nc1-c1cccs1	-2	10	21	-5	0.8	0.9
c1ccc(-c2nn3c(Cn4cnc5ccccc54)nnc3s2)cc1	-12	79*	13	-2	0.9	0.2
COCCn1nnnc1C(c1ccc2ncccc2c1)N1CCN(c2ccccc2F)CC1 (centres undefined)	-12	3	23	-10	0.8	1
COc1cccc(CC(C(=O)Nc2cc(C)ccc2C)c2nn[nH]n2)c1OC (centres undefined)	-9	7	-3	-24	1	0.9
COc1ccc(-c2nc(NC(=O)c3ccccc3)sc2-c2ccc([N+](=O)[O-])cc2)cc1	-22	17	17	-12	0.8	0.8
Cc1ccn2c(NC(=O)c3ccco3)c(-c3ccccc3)nc2c1	-8	.	.	-4	.	.
CCOC(=O)C1CCCN(S(=O)(=O)c2cc(Br)cc3c2N(C(=O)C2CC2)CC3)C1 (centres undefined)	.	38	-193	.	2.9*	0.6
C=CCNC(=O)CCCc1ccccc1	.	67*	4	.	1	0.3
Cc1ccc(-c2cc(-c3cccc(F)c3)n[nH]2)c(O)c1	-8	26	70*	2	0.3	0.7
O=C(c1cccc(Cl)c1)N1CCN(c2ccccn2)CC1	-8	90*	79*	-3	0.2	0.1
O=C(Nc1ccccc1Cl)c1ccc(S(=O)(=O)N2CCOCC2)cc1	68*	.	.	-7	.	.
Cc1cc(NC(=O)c2ccc(S(=O)(=O)Nc3ccccc3)cc2)no1	-10	21	52*	29	0.5	0.8
O=C(NCc1ccco1)c1cccc(-c2nnc(-c3ccccc3)o2)c1	-10	71*	82*	8	0.2	0.3
CS(=O)(=O)N(CC(=O)N1CCCCC1)C1CCCCC1	-8	32	6	-9	0.9	0.7
O=C(CSC1=NCCS1)Nc1ccccc1F	-6	79*	48	8	0.5	0.2
CC(=O)Nc1ccc(NC(=O)CNS(=O)(=O)c2ccc(C)cc2)cc1	-4	42	28	9	0.7	0.6
O=C(Nc1nnc(C(F)(F)F)s1)c1ccc(N2C(=O)C3C4C=CC(C4)C3C2=O)cc1 (centres undefined)	3	-9	30	-24	0.7	1.1
O=S(=O)(NC1CCCC1)c1ccc(S(=O)(=O)N(Cc2cccs2)CC2CCCO2)cc1 (centres undefined)	-1	97*	97*	-6	0	0
COc1ccc(C)cc1NC(=O)CN(c1ccccc1F)S(C)(=O)=O	2	36	52*	5	0.5	0.6
Cc1cccc(NC(=O)C(C)Oc2ccccc2C)n1 (centres undefined)	-2	85*	61*	6	0.4	0.1
